Screening data as filed in PubChem BioAssay.
Only some compounds are listed: those with a hit (about 4.2% of all), similar ones and a draw of the others.
TRPV1 potentiator: HTS Assay for Compounds that Act as Potentiators of the Vanilloid Receptor 1; 320,000 tested, 0.02% active; potentiation, % at 8.33 µM; Transient receptor potential cation channel subfamily V member 1 (Homo sapiens), Q8NER1; TRPV1-expressing cells, Fluo-8 calcium influx, capsaicin EC20 potentiation; in the data active = potentiation above about 80%; inconclusive = between about 30% and that limit; also: 0% is about no effect
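TRPV1-expressing cells were cultured overnight at 35.5C and loaded with Fluo-8 calcium dye for 40 to 90 min at room temperature. After a 10 s baseline, compound was added and calcium influx was read kinetically for 3 min (ex 480/em 520 nm).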
TRPV1 agonist: HTS Assay for Compounds that Act as Agonists of the Vanilloid Receptor 1; activation, % at 8.33 µM; TRPV1-expressing cells, Fluo-8 calcium influx, agonist mode; AID 540275, 2011; Transient receptor potential cation channel subfamily V member 1 (Homo sapiens), Q8NER1; 320,000 tested, 0.19% active; in the data active = activation above about 80%; inconclusive = between about 30% and that limit; also: 0% is about no effect
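Cells expressing TRPV1 were dye-loaded with Fluo-8 and read kinetically: 10 s baseline, 3 min after compound (agonist portion), then 2 min after EC20 capsaicin (allosteric enhancer portion). Calcium-bound dye fluorescence at 480/520 nm.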
D1 agonist: Allosteric Agonists of the Human D1 Dopamine Receptor: qHTS; activation, % at 2 µM; HEK293 T-REx D1 cells, calcium flux, agonist mode; 360,000 tested, 1% active; in the data active = activation above about 30%; also: 0% is about no effect
Target sequence (P21728 whole entry, looked up): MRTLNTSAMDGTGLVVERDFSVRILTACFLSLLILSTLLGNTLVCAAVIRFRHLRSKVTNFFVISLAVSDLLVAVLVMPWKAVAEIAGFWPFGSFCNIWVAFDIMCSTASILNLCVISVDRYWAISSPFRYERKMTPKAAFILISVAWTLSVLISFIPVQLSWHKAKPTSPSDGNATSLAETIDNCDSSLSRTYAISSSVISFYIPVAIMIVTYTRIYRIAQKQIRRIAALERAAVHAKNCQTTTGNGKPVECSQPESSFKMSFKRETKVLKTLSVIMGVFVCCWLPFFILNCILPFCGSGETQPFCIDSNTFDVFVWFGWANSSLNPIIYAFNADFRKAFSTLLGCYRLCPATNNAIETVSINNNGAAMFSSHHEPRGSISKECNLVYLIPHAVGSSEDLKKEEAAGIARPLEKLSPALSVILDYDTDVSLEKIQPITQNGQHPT
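Agonism was scored from calcium flux recorded over 180 s (1 read/s) after pintool compound addition, following a 10-cycle baseline. Cells were inducible force-coupled HEK293 TREx D1, plated overnight at 30 C and loaded with no-wash calcium dye.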
D1 PAM: Potentiators of Human D1 Dopamine Receptor: qHTS. HEK293 TREx D1 cells, calcium flux, dopamine EC20 potentiation. potentiation, % at 10 µM. 360,000 tested, 0.036% active. AID 504651, 2011; in the data active = potentiation above about 30%; also: 0% is about no effect
D1 antagonist: Antagonist of Human D 1 Dopamine Receptor: qHTS; D(1A) dopamine receptor (Homo sapiens), P21728; HEK293 TREx D1 cells, calcium flux, dopamine EC80; active compounds read low; activity change, negative = inhibition, % at 10 µM; 360,000 tested, 3.2% active; in the data active = activity change below about -30%; also: % is scaled to controls: 0 for no effect and ±100 for the full control effect
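Cells carrying a force-coupled, tetracycline-inducible human D1 receptor report calcium flux. Each well gets a 10 s baseline, compound with 180 s monitoring, then an EC80 dopamine stimulus with a second 180 s kinetic read.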
Active calls of the source: *; i = inactive; u = inconclusive; x = no result shown; ! = a repeat was not active.

SMILES	TRPV1 potentiator	TRPV1 agonist	D1 agonist	D1 PAM	D1 antagonist
O=C(C[n+]1cc(-c2ccccc2)n2c1CCC2)Nc1nc(-c2ccc(F)cc2)cs1	0	0	1	-4	-14
Cc1cccc(C)c1NC(=O)c1cc(S(=O)(=O)N2CCc3ccccc32)cn1C	2	8	10	-16	-47*
Cc1ccc(N2C(=O)C3N=NN(CC(=O)N4N=C(c5ccccc5)CC4c4ccccc4)C3C2=O)cc1 (stereo not given)	84*	-18	2	-8	10
Cc1ccc([N+](=O)[O-])cc1NC(=O)Nc1cccc(F)c1	-4	7	25	-6	-51*
Cc1ccc(C)c(S(=O)(=O)c2nnn3c2nc(Nc2ccc(C)c(C)c2)c2sccc23)c1	x	x	1	-5	-6
Cc1nc2ccccn2c1C(=O)/C=C/c1cccc([N+](=O)[O-])c1	-18	7	4	1	4
Cc1cc(=O)n(Cc2ccccc2)c2c1c(C)nn2-c1ccccc1	x	x	13	-1	-10
Cc1nn2c(=O)cc(COC(=O)c3ccc(NC(=O)c4cccc(Br)c4)cc3)nc2s1	x	x	0	-1	0
COc1ccc(C(=O)/C=C/C(=O)N(Cc2ccc(F)cc2)C(C(=O)NC2CCCCC2)c2ccncc2)c(O)c1 (stereo not given)	-5	u	0	-9	-31*
COc1ccc(NC(=O)CN2C(=O)CC(C)(C)S(=O)(=O)c3ccccc32)cc1	x	x	1	-8	-33*
Cc1ccc(NC(=O)CCCn2nc(C)c3sc4ccccc4c3c2=O)c(Cl)c1	x	x	2	-4	-45*
Cc1ccc(C)c(CN2C(=O)c3ccccc3S(=O)(=O)c3ccc(C(=O)N4CCN(Cc5ccccc5)CC4)cc32)c1	x	x	7	-5	-4
Cc1[nH]c(C)c(S(=O)(=O)NCc2ccc(Cl)cc2)c1C(=O)N1CCCC1	5	-1	0	33*	-9
CCOC(=O)C(C)On1c(-c2ccc(Cl)cc2)nc2ccc([N+](=O)[O-])cc21 (stereo not given)	1	5	7	-10	-40*
O=S(=O)(Nc1ccc(Br)cc1)c1cccc(NC(=S)NCCN2CCOCC2)c1	9	0	52*	-5	3
CCCCc1nc2ccccc2c(N)c1CCC (tested in a mixture with another compound)	6	-4	50*	-5	-47*
O=[N+]([O-])c1ccc(NC(=S)NCCc2ccc(F)cc2)cc1	6	u	17	-13	-26
CC(=O)Nc1ccc(NC(=O)C(Cc2ccccc2)N2Cc3ccccc3C2=O)cc1 (stereo not given)	x	x	-1	0	3
COc1ccc(NC(=O)C2CCCN(C(=O)c3cnn(-c4ccccc4)c3-n3cccc3)C2)cc1 (stereo not given)	x	x	-2	-1	9
Cc1ccc(Nc2nc(NCCO)c3ccccc3n2)cc1C	1	-5	13	-11	-38*
COc1ccc(OC)c2c1CCC2=O	0	-3	0	-8	-65*
COc1ccc(-c2cc(C(=O)Nc3cc(OC)cc(C(=O)Nc4cccc(C(F)(F)F)c4)c3)[nH]n2)cc1	28	-5	10	-4	-31*
COc1ccccc1NC(=O)C1=C(C)Nc2c(C(=O)Nc3ccc(F)cc3)cnn2C1c1cccc([N+](=O)[O-])c1 (stereo not given)	x	x	1	-7	3
CCc1cccc2c(-c3ccccc3)nc(SCC(=O)Nc3ccccc3)nc12	x	x	0	2	-6
COc1ccc(NC(=O)CC2C(=O)N(c3ccc(F)cc3)C(=O)N2Cc2ccco2)cc1 (stereo not given)	x	x	-1	-1	-6
SMILES	TRPV1 potentiator	TRPV1 agonist	D1 agonist	D1 PAM	D1 antagonist
CCCOc1ccc(NC(=O)CC2C(=O)N(c3ccc(OC)cc3)C(=O)N2CCc2ccncc2)cc1 (stereo not given)	x	x	1	-2	-42*
CN(CC(=O)Nc1cccc(F)c1)C(=O)c1csc2c1CCCC2	-5	16	33*	-11	-3
CCCc1nn2c(=O)cc(COC(=O)c3cccc(NC(=O)COc4ccccc4C)c3)nc2s1	x	x	0	2	5
CCOc1ccc(CC(=O)NCCS(=O)(=O)N2CCN(c3ccc(OC)cc3)CC2)cc1	x	x	5	-1	5
COC(=O)CNC(=O)CSc1nnc(-c2ccc(OC)cc2)n1CC(C)C	26	-1	-1	4	-34*
C=CCc1ccccc1OCC(O)CN1CCN(CCN2C(=O)c3cccc4cccc(c34)C2=O)CC1 (stereo not given)	5	-5	6	-8	-69*
COc1ccc(C2(C)NC(=O)N(CC(=O)Nc3ccc4[nH]c(=O)[nH]c4c3)C2=O)cc1 (stereo not given)	-22	-2	3	-2	-26
O=C(Nc1cccc([N+](=O)[O-])c1)Nc1ccc2c(c1)CCC2	-7	u	21	-4	-64*
COc1ccccc1N1CCN(CCCNC(=O)c2nnc(Cc3c(F)cccc3Cl)o2)CC1	x	x	9	-5	-36*
OCCCN=c1cc(-c2ccccc2)oc2ccc(Cl)cc12	-10	17	1	-7	-27
COc1cc(OC)c(NC(=O)c2noc3c2CSc2ccccc2-3)cc1Cl	x	x	4	-1	-1
CC(C)Oc1ccc(CNC(=O)Cn2c(=O)c3cccn3c3cccnc32)cc1	-30	2	1	-16	-81*
CCC1Oc2ccccc2N(CC(=O)NCc2cc(OC)ccc2OC)C1=O (stereo not given)	x	x	-3	-1	-7
O=[N+]([O-])c1ccc(/C=C/C2=NN(c3ccccc3)C(c3ccco3)C2)o1 (stereo not given)	u	14	97*	0	-4
COc1ccccc1C(=O)NC(=O)Nc1ccc(-n2nc(C(F)(F)F)cc2C(F)(F)F)cc1	x	x	-1	-5	9
COc1ccc(/C=N/NS(=O)(=O)c2ccccc2)cc1OC(=O)c1ccc(C)cc1	4	0	1	-3	-8
O=C(NC1CC(=O)N(c2ccc(F)cc2)C1)C1CCCC1 (stereo not given)	x	x	3	-1	x
Cc1ccc2c(c1)sc1nc(=O)n(-c3ccc(Cl)c(Cl)c3)c(=O)n12	-8	-1	1	1	-39*!
O=C(/C=C/c1ccccc1)NC(NC(=S)Nc1cc(Cl)ccc1Cl)C(Cl)(Cl)Cl (stereo not given)	1	1	4	-6	-37*
CCc1nc2ccccc2n1CC(=O)N1CCN(Cc2ccccc2)CC1	9	3	1	-3	8
CCCN(C(=O)CCOc1ccc(C(C)(C)C)cc1)c1c(N)n(Cc2ccccc2)c(=O)[nH]c1=O	7	-5	3	-11	-50*
CO/N=C/C=C1/N(C)c2ccccc2C1(C)C	-2	0	-3	4	-7
Fc1ccc(NC(=S)NCCc2ccc(Cl)cc2)cc1	22	u	17	-14	-10
